This note sets out measurements from PubChem BioAssay (NCATS).

SMILES strings stand for the structures. A number with no mark means an inactive call. Results filed as inconclusive are left out. Calls of active or inactive are those of the source. Unless noted, calls follow the shape of the dose curve; as a rule, active = well fitted curve in the direction sought with a large enough effect; inconclusive = small, poorly fitted or top-dose-only effect, or another doubt; inactive = no such curve, though single readings can be large; an effect the other way counts as inactive or inconclusive.

Assay [1] can be described thus: Cell Viability - NIH 3T3 (AID 541).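 Also: cells exposed to compound for 40 hours; plate controls were DMSO alone for no effect and tamoxifen positive control for full effect; nearly all actives have a fitted effect of over 25% in size.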 Particulars: NIH 3T3 cell viability, qHTS; activity change, negative = cytotoxicity: at 92.2 µM (top of the series). The procedure, abridged:
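Intracellular ATP (CellTiter-Glo luminescence, 20 min at room temperature) measured after 40 hr compound exposure at 37 °C of 1000 NIH 3T3 mouse fibroblasts/well in complete medium; AC50 derived by Hill-equation modelling of qHTS concentration-response curves.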

Assay [2] is described as follows: Cell Viability - Mesenchymal (AID 546).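 Also: cells exposed to compound for 40 hours before reading; 0% = DMSO only and -100% = 100 µM tamoxifen.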 The conditions noted are these: mesenchymal cells viability, qHTS; activity change, negative = cytotoxicity: at 91.7 µM (top of the series). An outline of the steps:
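In this qHTS cytotoxicity format, glomerulus-derived human mesenchymal kidney cells received compound for 40 hr, then luciferase-based ATP quantitation. Concentration-response data were fitted with the Hill equation.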
On the technique in general: In qHTS, concentration-response curves come from the screen itself.

Assay [3] can be described thus: Cell Viability - LYMP2-023 (AID 975).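 Also: cellular ATP measured by luciferase luminescence as viability proxy; cells exposed to compound for 24 hours at 37 °C; plate controls were DMSO only for no effect and 92 µM tetraoctylammonium bromide control for full effect; nearly all actives have a fitted effect of over 55% in size.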 An outline of the steps: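 Intracellular ATP, read by CellTiter-Glo luminescence, reports viability after 24 hr compound exposure at 37 C. 2500 lymphoblastoid cells/well (LYMP2-023) seeded 5 hr beforehand; Hill fits give AC50; positive control tetraoctylammonium bromide.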
Assay [4] is described as follows: Cell Viability - LYMP2-006 (AID 978).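 Also: cells exposed to compound for 24 hours; % is scaled to controls: 0 for no effect and ±100 for the full control effect; nearly all actives have a fitted effect of over 60% in size.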 An outline of the steps:
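Cells are seeded at 2500 per well and rested 5 hr at 37 C. Compounds are added across a concentration series for 24 hr at 37 C, after which ATP is quantified by luciferase luminescence.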

Assay [5] is described as follows: Cell Viability - LYMP2-026 (AID 989). Also: % is scaled to controls: 0 for no effect and ±100 for the full control effect; nearly all actives have a fitted effect of over 50% in size. The procedure, abridged:
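Cytotoxicity read as ATP-dependent luminescence (CellTiter-Glo, 30 min room temperature) after 24 h compound treatment at 37 C. LYMP2-026 lymphoblastoid line seeded at 2500 cells/well; AC50 derived by standard Hill equation.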

The nature of assay [6]: Cell Viability - LYMP1-002 - Assay at 40 hr (AID 994).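 Also: 0% = DMSO only and full inhibition = 92 µM tetraoctylammonium bromide; nearly all actives have a fitted effect of over 60% in size.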 An outline of the steps: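 Cytotoxicity was read as loss of cellular ATP (CellTiter-Glo luminescence) after 40 hr compound exposure at 37 C of 2500 LYMP1-002 lymphoblastoid cells per well. Concentration-response data were fitted with the standard Hill equation to give AC50.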
The target in assay [7] is Estrogen receptor (Homo sapiens) (UniProt P03372). As to the kind of experiment: qHTS assay for small molecule antagonists of estrogen receptor alpha signaling (AID 588513; active = well fitted curve in the direction sought with a large enough effect in the signal ratio, with a control signal flat, not every such curve was filed as active; the % refers to the signal ratio; also: % is scaled to controls: 0 for no effect and ±100 for the full control effect). The procedure, abridged:
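Fluorescence from CCF4 substrate after 2 h at room temperature gave reporter activity; cells had been exposed to compound and 0.5nM 17-beta-estradiol for 18 h at 37 C. Hill-equation fitting yielded IC50 and maximal response.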

For assay [8] the target is unchanged. As to the kind of experiment: qHTS assay for small molecule agonists of estrogen receptor alpha signaling (AID 588514; calls by dose curve;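 also: 0% = vehicle only and 100% = reference agonist; nearly all actives have a fitted effect of over 70% in size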). The procedure, abridged: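 EC50 and efficacy came from Hill fits of beta-lactamase reporter signal (CCF4 dye, 2 h at room temperature) scaled between DMSO and 20 nM 17-beta-estradiol. Agonist mode: HEK293 ER-alpha-UAS-bla cells in charcoal/dextran-stripped serum medium, 18 h compound exposure at 37 C.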

For assay [9], the target named is Peroxisome proliferator-activated receptor gamma (Homo sapiens) (UniProt P37231). The assay can be described thus: qHTS assay for small molecule agonists of peroxisome proliferator-activated receptor gamma signaling (AID 588536; active = well fitted curve in the direction sought with a large enough effect in the signal ratio, with a control signal flat, not every such curve was filed as active; the % refers to the signal ratio;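 also: 0% = DMSO basal wells and 100% = rosiglitazone at 2 µM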). An outline of the steps: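 This is an agonist-mode beta-lactamase reporter assay in HEK293 PPAR-gamma-UAS-bla cells with 1% charcoal/dextran FBS. Compound titrations ran 16 h at 37 C before CCF4 detection. EC50 and efficacy are Hill fits scaled to 2 uM rosiglitazone (100%) and DMSO basal.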
Chain of Peroxisome proliferator-activated receptor gamma (Homo sapiens) (P37231 whole entry, looked up): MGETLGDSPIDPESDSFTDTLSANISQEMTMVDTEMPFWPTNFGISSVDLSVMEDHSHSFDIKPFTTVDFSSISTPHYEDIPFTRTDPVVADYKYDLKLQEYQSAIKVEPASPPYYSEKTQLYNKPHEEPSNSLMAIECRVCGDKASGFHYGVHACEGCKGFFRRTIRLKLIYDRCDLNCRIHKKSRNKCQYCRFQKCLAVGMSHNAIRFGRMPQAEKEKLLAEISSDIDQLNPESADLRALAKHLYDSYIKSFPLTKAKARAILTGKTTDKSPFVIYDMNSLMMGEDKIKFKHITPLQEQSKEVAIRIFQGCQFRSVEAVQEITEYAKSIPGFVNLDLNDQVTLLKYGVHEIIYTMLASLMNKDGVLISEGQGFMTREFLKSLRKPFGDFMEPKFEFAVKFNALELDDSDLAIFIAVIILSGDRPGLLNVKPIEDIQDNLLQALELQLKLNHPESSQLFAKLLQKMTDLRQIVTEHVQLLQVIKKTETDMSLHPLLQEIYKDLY

Assay [10] is described as follows: qHTS assay for small molecule antagonists of the retinoid-related orphan receptor gamma (ROR-gamma) signaling pathway - cell viability counter screen (AID 720652; active = well fitted curve in the direction sought with a large enough effect in the repeat runs; an effect the other way counts as inactive or inconclusive;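 also: compound exposure lasted 16 hr before ATP read; % is scaled to controls: 0 for no effect and ±100 for the full control effect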). The procedure, abridged: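 Cytotoxicity counter screen: intracellular ATP (CellTiter-Glo luminescence) measured in the doxycycline-induced CHO RORE-luciferase reporter line after 16 hr compound exposure at 37 C, 5% CO2.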

The nature of assay [11]: Cell Viability - Jurkat (AID 426;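 active = dose-dependent loss of cell ATP signal giving a full or clear fitted curve, ranked by lower potency value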;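 also: potency is read from the fitted curve at half-maximal effect; cells exposed to compound for 40 hours at 37 °C before ATP read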). The conditions noted are these: qHTS. An outline of the steps: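 Cytotoxicity taken as drop in cellular ATP (CellTiter-Glo luminescence, 20 min room temperature) after 40 hr, 37C treatment of 5000 Jurkat Clone E6-1 cells per well; concentration-response fitted with Hill equation for AC50.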
A short description of assay [12]: Cellular Toxicity (caspase-3) SK-N-SH (AID 661).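 Also: cells exposed to compound for 16 hours; 0% = DMSO basal and 100% = 10 µM staurosporine.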 An outline of the steps: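 Caspase 3/7 activation was read by luminogenic substrate cleavage after 16 hour treatment of SK-N-SH cells. Signal was scaled between DMSO and 10 uM staurosporine, and concentration-response data were fitted with the Hill equation for AC50.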
Assay [13] in a line: Cell Viability - LYMP2-008 (AID 980). Also: % is scaled to controls: 0 for no effect and ±100 for the full control effect; nearly all actives have a fitted effect of over 60% in size. An outline of the steps:
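Cytotoxicity determined from ATP-dependent luciferase luminescence (CellTiter-Glo) following 24 h compound exposure of human lymphoblastoid LYMP2-008 cells at 37 C. Concentration-response data fitted to the Hill equation to give AC50.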

The target of assay [14] is Glucocorticoid receptor (Homo sapiens) (UniProt P04150). The assay can be described thus: qHTS assay for small molecule antagonists of glucocorticoid receptor signaling (AID 588533; active = well fitted inhibition curve with a large enough effect in the signal ratio, with a control signal flat, not every such curve was filed as active; the % refers to the signal ratio;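 also: cells stimulated with 2 nM dexamethasone as agonist; % is scaled to controls: 0 for no effect and ±100 for the full control effect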). The procedure, abridged: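 Antagonist-mode qHTS: compound titrations added to GRE-bla HeLa cells, then dexamethasone 2 nM final; 18 h, 37 C. CCF4 FRET fluorescence normalized to dexamethasone and DMSO; IC50 from Hill fit.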
Chain of Glucocorticoid receptor (Homo sapiens) (P04150 whole entry, looked up): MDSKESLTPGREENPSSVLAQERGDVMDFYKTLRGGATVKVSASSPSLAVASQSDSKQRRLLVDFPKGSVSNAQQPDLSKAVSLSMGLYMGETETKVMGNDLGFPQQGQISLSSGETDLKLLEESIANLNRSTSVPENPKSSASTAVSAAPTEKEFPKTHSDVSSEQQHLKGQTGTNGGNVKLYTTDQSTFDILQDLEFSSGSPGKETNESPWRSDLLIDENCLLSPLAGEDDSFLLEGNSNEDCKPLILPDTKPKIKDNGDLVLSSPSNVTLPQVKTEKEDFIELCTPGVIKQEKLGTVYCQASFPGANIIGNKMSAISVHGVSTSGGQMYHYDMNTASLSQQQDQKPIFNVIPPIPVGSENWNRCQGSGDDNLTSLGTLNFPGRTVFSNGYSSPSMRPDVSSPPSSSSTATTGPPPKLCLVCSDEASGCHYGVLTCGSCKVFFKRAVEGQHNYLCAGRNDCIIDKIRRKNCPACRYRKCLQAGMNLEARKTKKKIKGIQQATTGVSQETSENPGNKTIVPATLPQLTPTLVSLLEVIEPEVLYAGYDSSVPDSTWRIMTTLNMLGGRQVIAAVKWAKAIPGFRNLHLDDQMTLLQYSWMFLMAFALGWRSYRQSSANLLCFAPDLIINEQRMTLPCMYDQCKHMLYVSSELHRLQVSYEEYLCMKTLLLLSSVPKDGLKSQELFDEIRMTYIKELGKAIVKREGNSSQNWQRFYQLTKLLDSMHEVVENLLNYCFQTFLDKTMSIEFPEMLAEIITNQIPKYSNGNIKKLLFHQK

The nature of assay [15]: Cell Viability - LYMP1-003 - Assay at 24 hr (AID 963).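 Also: plate controls were DMSO only for no effect and tetraoctylammonium bromide positive control for full effect.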 An outline of the steps:
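Concentration-response qHTS: ATP loss measured by CellTiter-Glo luminescence after 24 h compound exposure at 37 C. Cells were LYMP1-003 human lymphoblastoid, 2500 per well. AC50 derived via standard Hill equation modeling.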

The nature of assay [16]: Cell Viability - LYMP2-025 (AID 976).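 Also: plate controls were DMSO only for no effect and tetraoctylammonium bromide control for full effect.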 The procedure, abridged:
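Cytotoxicity read as loss of intracellular ATP (luciferase luminescence) after 24 h compound treatment at 37 C. Uses LYMP2-025 lymphoblastoid cells in 1536-well format; Hill-equation modelling gives AC50; tetraoctylammonium bromide as positive control.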

Chain of Estrogen receptor (Homo sapiens) (P03372 whole entry, looked up): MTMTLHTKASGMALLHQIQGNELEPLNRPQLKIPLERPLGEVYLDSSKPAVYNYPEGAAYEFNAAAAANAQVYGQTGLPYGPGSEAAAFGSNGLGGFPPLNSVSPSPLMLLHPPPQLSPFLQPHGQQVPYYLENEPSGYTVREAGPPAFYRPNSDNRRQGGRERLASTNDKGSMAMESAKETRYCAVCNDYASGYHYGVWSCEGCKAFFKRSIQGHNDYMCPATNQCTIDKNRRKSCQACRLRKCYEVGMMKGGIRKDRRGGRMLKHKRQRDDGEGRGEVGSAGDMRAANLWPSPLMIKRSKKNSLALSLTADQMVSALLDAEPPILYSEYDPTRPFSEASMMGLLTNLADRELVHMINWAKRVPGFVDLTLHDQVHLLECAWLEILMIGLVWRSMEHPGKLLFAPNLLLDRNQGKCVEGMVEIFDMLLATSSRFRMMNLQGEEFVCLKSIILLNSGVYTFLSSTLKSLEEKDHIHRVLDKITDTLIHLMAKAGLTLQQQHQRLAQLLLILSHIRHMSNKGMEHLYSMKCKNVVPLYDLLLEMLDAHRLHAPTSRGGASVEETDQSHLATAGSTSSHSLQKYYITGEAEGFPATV

Regarding `Nc1ccccc1O`, the activity change, negative = cytotoxicity in assay [1] was -130% (active). The Potency entry in assay [2], in assay [3], in assay [4], in assay [5], in assay [6] and in assay [8] was “inactive” in each case. Also, the Potency result in [10] is “inactive”. Further, the result in assay [7] and in [9] was inactive.
Consider `Oc1ccc2c(c1)OCO2`, for which the Potency in [11] was more than 92 µM. The Potency entry in assay [2], in assay [3], in [13], in assay [6], in assay [8] and in assay [14] was “inactive” in each case. Besides, in [10], the Potency entry was “inactive”. The compound was classed as inactive in [12] and in assay [7].
Take `Cc1cccnc1`: in assay [11], the Potency is more than 92 µM. In addition, the activity change, negative = cytotoxicity in assay [1] is -24.9%. The result in assay [12] and in assay [9] was inactive. For the same compound, the Potency result in [15], in assay [3], in assay [4], in assay [6] and in assay [10] was “inactive” throughout.
As to `c1ccc(CSCc2ccccc2)cc1`, the Potency in assay [11] is more than 92 µM. Moreover, the activity change, negative = cytotoxicity in assay [1] was -18.8%. The Potency result in assay [16], in assay [13], in assay [5], in [6], in assay [14] and in [10] was “inactive” each time. For the same compound, the call in assay [9] was inactive.
`C=C(C#N)C(=O)OCC`: in assay [1], the activity change, negative = cytotoxicity is -117% (active). Also, the call in [12] and in assay [9] was inactive. Besides, the Potency result in [15], in assay [3], in assay [16], in assay [13], in assay [5] and in assay [14] was “inactive” in each case. Besides, in [10], the Potency entry is “inactive”.
On to `CC(/C=C/C=C(C)/C=C/C(=O)O)=C\C=C\C=C(C)\C=C\C=C(C)\C=C\C(=O)O`, for which the Potency entry in [2], in assay [15], in assay [3], in assay [16], in [4] and in assay [13] was “inactive” in each case. The Potency entry in assay [5], in assay [6], in assay [8] and in assay [14] was “inactive” in each case. Also, in [7], the result was inactive.
Take `Brc1cc(Oc2cc(Br)c(Br)c(Br)c2Br)c(Br)c(Br)c1Br`: the Potency result in [2], in [3], in assay [16], in assay [4], in assay [5] and in assay [6] was “inactive” each time. Besides, the Potency entry in assay [14] is “inactive”. Besides, in assay [12], the result was inactive.
Consider `O=[N+]([O-])c1ccccc1Nc1ccccc1`, for which the Potency in assay [11] was more than 92 µM. In assay [1], the activity change, negative = cytotoxicity was -20.1%. The Potency result in assay [2], in assay [15], in [4], in [13], in assay [5] and in assay [6] was “inactive” each time. For the same compound, the Potency result in [8] and in [14] was “inactive” each time. The compound was called inactive in [12], in [7] and in [9].
On to `CCc1ccc(C(c2ccc(CC)cc2)C(Cl)Cl)cc1`, for which, in assay [11], the Potency was more than 92 µM. Moreover, the activity change, negative = cytotoxicity in assay [1] is -11.4%. The result in [12] and in assay [7] was inactive. In addition, the Potency entry in assay [15], in assay [16], in assay [4], in [13], in assay [6] and in assay [8] was “inactive” in each case. In addition, the Potency result in [14] is “inactive”.
In the case of `C[Si](C)(C)Cl`, the Potency in assay [11] was more than 92 µM. Moreover, the activity change, negative = cytotoxicity in [1] is -21.3%. The Potency entry in assay [2], in assay [3], in assay [4], in assay [13], in [6] and in [8] was “inactive” throughout. Also, the Potency result in assay [14] and in assay [10] was “inactive” each time. Besides, the compound was classed as inactive in assay [12] and in assay [7].
On to `c1ccncc1`, for which the Potency in assay [11] was more than 92 µM. In addition, the activity change, negative = cytotoxicity in assay [1] was -13.1%. Also, the Potency entry in assay [2], in [15], in [3], in assay [16], in [4] and in assay [5] was “inactive” throughout. Besides, the Potency result in assay [6], in assay [8] and in assay [10] was “inactive” throughout. Further, the compound was classed as inactive in assay [12], in [7] and in assay [9].
